# Compound activity (PubChem BioAssay)
# A selection: hits, their analogues and other compounds. The true share with any hit is near 5.2%.
# PLK1 PBD block – inhibitors of human PLK1 polo-box domain binding. Potency, µM, inactives show max response, negative = inhibition, actives largely listed as inhibitors. 360,000 compounds, 2.8% hits. P53350. Plk1 PBD binding of FITC phosphopeptide, fluorescence polarization; note: series mostly up to about 57 µM; nearly all actives have a fitted effect of over 65% in size
# TrxR1 substrate – substrates of rat thioredoxin reductase 1 | purified TrxR1 substrate turnover, NADPH consumption readout | Potency, µM (titrated, usually from 114 µM), without a hit: at the highest dose activity change, negative = substrate turnover | 390,000 compounds, 0.01% hits; note: nearly all actives have a fitted effect of over 50% in size
# Target sequence (O89049 whole entry, looked up): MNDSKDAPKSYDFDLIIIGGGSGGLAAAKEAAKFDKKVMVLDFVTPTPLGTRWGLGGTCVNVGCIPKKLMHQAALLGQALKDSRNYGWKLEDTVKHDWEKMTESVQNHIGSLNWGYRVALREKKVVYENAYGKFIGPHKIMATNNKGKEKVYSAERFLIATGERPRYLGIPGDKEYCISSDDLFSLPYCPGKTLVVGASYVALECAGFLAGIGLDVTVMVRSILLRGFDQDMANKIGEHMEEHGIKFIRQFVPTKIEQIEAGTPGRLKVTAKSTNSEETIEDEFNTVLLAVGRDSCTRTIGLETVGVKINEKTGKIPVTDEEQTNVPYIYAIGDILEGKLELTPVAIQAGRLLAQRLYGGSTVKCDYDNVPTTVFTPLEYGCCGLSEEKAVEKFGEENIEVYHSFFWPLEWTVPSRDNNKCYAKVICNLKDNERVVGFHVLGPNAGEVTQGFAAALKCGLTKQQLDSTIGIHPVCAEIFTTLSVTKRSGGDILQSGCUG
#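 Rat TrxR1, dispensed at 90 nM, was prereduced with 400 uM NADPH (final) for 5 min at ~22 deg C, then incubated with compound 15 min before 400 uM selenite. A first-read NADPH fluorescence drop versus no-compound background flagged substrates.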
# TrxR1 inh – inhibitors of rat thioredoxin reductase 1 | O89049 | recombinant rTrxR1, NADPH fluorescence consumption, selenite substrate | Potency, µM (series often up to 114 µM), inactives show at the top dose activity change, negative = inhibition, hits mostly inhibitors | 390,000 compounds, 1% hits | AID 588453; note: nearly all actives have a fitted effect of over 65% in size
#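 Rat TrxR1 (90 nM in the dispensed reagent) was pre-reduced with 400 uM NADPH for 5 min at room temperature, then incubated with compound for 15 min. After 400 uM selenite was added, NADPH fluorescence (Ex 340/Em 450 nm) was followed for 8 min.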
# mIDH1 inhibitor – human IDH1 R132H inhibition; Potency, µM (top dose mostly 76.6 µM), for the others: at the highest dose activity change, negative = inhibition, usual class: inhibitors; 390,000 compounds, 0.093% hits; AID 602179; IDH1-R132H enzyme, NADPH consumption, diaphorase/resazurin fluorescence; note: nearly all actives have a fitted effect of over 65% in size
#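 IDH1-R132H (0.5 ug/mL dispensed) in pH 7.5 Tris buffer was preincubated 30 min with compound, then given a substrate mix of 0.016 mM NADPH and 2 mM alpha-KG for 80 min at room temperature; remaining NADPH was read by diaphorase/resazurin fluorescence.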
# VDR inhibitor – vitamin D3 receptor (human) inhibition; Potency, µM, inactives show max response, negative = inhibition, usual class: inhibitors; VDR-SRC2-3 peptide fluorescence polarization, 2 h; 400,000 compounds, 0.93% hits; AID 504847; P11473
#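 Reagent solutions, kept cold and dark, are dispensed first; compounds are then pinned in at 23 nl, plates briefly spun, and incubated 2 h at ambient temperature. Inhibition of VDR–SRC2-3 peptide binding is read by fluorescence polarization.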
# Sfp inh – inhibitors of Bacillus subtilis Sfp phosphopantetheinyl transferase. Q9F4F7. Biochemical Sfp PPTase activity, qHTS. Potency, µM, for the others: largest response in the series, negative = inhibition, most hits filed as inhibitors. 310,000 compounds, 3.5% hits. AID 1490;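 note: the enzyme is Sfp with the accession as filed and its product quenches rhodamine fluorescence; 0% = enzyme reaction without inhibitor and -100% = no enzyme wells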
#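 Fluorescence-quenching assay: 15 nM Sfp-PPTase preincubated 15 min at room temperature with compound, then 5 uM rhodamine-CoA and 12.5 uM BHQ-2-labelled YbbR peptide added. Fluorescence (ex 525/em 598 nm) read at start and after 30 min; difference gives rate.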
# * marks the source's active call; other numbers are inactive results; ? = inconclusive; / = not tested or not shown; ! = repeats disagree; [ ] = dose if it differs, or a comment. Calls come from the whole dose curve; as a rule, active = well fitted curve in the direction sought with a large enough effect; inconclusive = small, poorly fitted or top-dose-only effect, or another doubt; inactive = no such curve, though single readings can be large; an effect the other way counts as inactive or inconclusive. Unless noted, % is set by controls: 0 for no effect and ±100 for the full control effect; potency is the fitted concentration of half-maximal effect.
SMILES,PLK1 PBD block,TrxR1 substrate,TrxR1 inh,mIDH1 inhibitor,VDR inhibitor,Sfp inh
CC1(C(=O)NS(=O)(=O)c2cccs2)CCN1C(=O)c1ccccc1 (stereo not drawn),8%,/,/,/,/,/
CC1CC1C(=O)Nc1nc(-c2ccccn2)cs1 (stereo not drawn),?,6%[57.1 µM],-6%[57.1 µM],-6%,79µM*,25µM*
CCCN(CC1CCCO1)C(=O)CCc1nnc(CCc2ccc(OC)cc2)o1 (stereo not drawn),13µM*,8%[57.1 µM],24%[57.1 µM],0%,?,5%
Cc1cc(C)n(CC(C)NC(=O)c2cc(COc3c(F)cccc3F)on2)n1 (stereo not drawn),19µM*,4%,8%,2%,?,4%
CC(=O)c1ccc(NC(=O)/C=C/c2ccc(C)o2)cc1,/,-9%,22µM*,16%,-7%,/
COc1cc(C(C)=O)ccc1OCC(O)CN(CCO)Cc1ccccc1 (stereo not drawn),-12%,0%,27%,-4%,-3%,19%
COc1ccc(Cn2c(C3CCCCC3)nc3c(c(=O)c4ccccc4n3C)c2=O)cc1,-6%,3%,29%,?,-30%,9%
Nc1ccc(Br)c2cccnc12,8.4µM*,-12%,20%[57.1 µM],12%,-12%,-25%
C[C@@H]1COc2cc(N3CCC[C@H]3CO)ccc2S(=O)(=O)N1,-1%,/,/,/,/,/
CC(C)OCCCNC(=S)Nc1ccc(S(N)(=O)=O)cc1,6µM*,-9%[11.4 µM],-4%,8%,?,2.2µM*
COc1ccc(/C=N/NC(=O)c2nn(-c3ccccc3)c(=O)c3c(N)scc23)cc1,-20%,-11%,-18%,10%,?,7.1µM*
O=C(C1CC1)N(CCN(Cc1ccccc1)C(=O)C1CC1)Cc1ccccc1,27µM*,8%[57.1 µM],-8%,2%,-8%,15%
CCOc1ccc(NC(=S)c2ccc3ccccc3n2)cc1,2.7µM*,0%,27%,17%,11%,?
Cc1ccc(NC(=O)Cn2c(=O)nc(-c3ccccc3F)c3cc(Cl)ccc32)c(Br)c1,/,14%,9%,-6%,-9%,/
O=C1NC2CCCCC2C(=O)N1OS(=O)(=O)c1ccccc1 (stereo not drawn),0.75µM*,-2%[57.1 µM],3.5µM*,3%,16µM*,/
N#C/C(=C\c1ccc(N2CCOCC2)o1)c1ccccc1,12%,-3%,3.5µM*,9%,-93%,25µM*
Cc1ccc2[nH]c(=O)c(CN(Cc3ccco3)Cc3nnnn3Cc3ccco3)cc2c1,/,1%,13%,/,-10%,/
COc1ccc(N2CCN(CCCNC(=O)CN3C(=O)COc4ccccc43)CC2)cc1,?,-4%[57.1 µM],12%[57.1 µM],12%,-22%,14%
COc1ccc2[nH]c(=O)c(CNc3cc(C)ccc3C)cc2c1,-12%,1%,10%,-4%,17%,50µM*
S=c1[nH]nc(Nc2ccccc2Cl)s1,19µM*,7%[57.1 µM],?,-3%,-11%,-93%
COC(=O)c1ccccc1NC(=O)COc1ccccc1C(=O)Nc1ccccc1,/,3%,30%,/,/,/
N/C(=N\OC(=O)c1ccc([N+](=O)[O-])cc1)c1cccnc1,-7%,-14%,-20%,5%,-24%,12%
CCCC(C(=O)NCC1CCCO1)N(Cc1ccco1)C(=O)CNS(=O)(=O)c1ccc(F)cc1 (stereo not drawn),15µM*,9%[57.1 µM],14%[57.1 µM],10%,-13%,11%
COc1ccc(NC(=O)c2cc(-c3ccc4c(c3)OCO4)on2)c(OC)c1,/,-1%,15%,-15%,-25%,/
Oc1c(Cl)cc(Cl)cc1/C=N/c1nccs1,34µM*,-4%,?,0%,79µM*,50µM*
SMILES,PLK1 PBD block,TrxR1 substrate,TrxR1 inh,mIDH1 inhibitor,VDR inhibitor,Sfp inh
COc1ccc2[nH]c(C)c(CCN(Cc3cccs3)C(=S)Nc3cccc(F)c3)c2c1,-7%,-1%,-21%,5%,-1%,40µM*
COc1cc(/C=C2\SC(=O)NC2=O)ccc1Oc1ccc([N+](=O)[O-])cn1,-16%,0%[57.1 µM],7%[57.1 µM],-9%,?,79µM*
O=C(CSc1nccc(=O)[nH]1)N1N=C2/C(=C/c3ccco3)CCCC2C1c1ccco1 (stereo not drawn),-17%,6%[57.1 µM],8%[57.1 µM],-32%,-10%,10µM*
CC1(c2ccccc2)NC(=O)N(CC(=O)Nc2nc(-c3ccccn3)cs2)C1=O (stereo not drawn),?,0%,8%,-2%,-29%,/
COCCNS(=O)(=O)c1ccc(C2CNC(=O)C2)cc1 (stereo not drawn),-9%,-9%,9%[57.1 µM],-5%,-17%,5%
CCOc1ccc(CCNC(=O)c2c(C)oc3ncn(CC(C)C)c(=O)c23)cc1,/,1%,19%,-2%,16%,/
O=[N+]([O-])c1c(NCCCO)cc(SCc2ccco2)c2nonc12,?,-14%,14µM*,0%,-25%,22µM*
Cc1cc(C)c(Nc2ncnc(N)n2)c(C)c1,-6%,-5%[57.1 µM],-2%[57.1 µM],22%,11%,3%
CCN(CC)CCNC(=O)CCc1c(C)nc2c(c(C)nn2-c2ccc(C)cc2)c1C,3%,41%,30%,1%,16%,-5%
C=CC[C@H](CC(=O)NCCO)C(=O)N[C@@H](COC(=O)[C@@H](CC=C)Cc1ccc(F)cc1)Cc1ccccc1,4%,-1%,10%,7%,14%,/
COC(=O)c1ccc(NC(=O)c2ccccc2N(C)S(=O)(=O)c2ccccc2)cc1,24µM*,-12%,15%[57.1 µM],2%,-10%,-9%
CN(C)C(=O)Nc1ccccc1CC[N+](=O)[O-],-11%,8%,19%[57.1 µM],6%,2%,12%
CC1=NN(c2ccc(Cl)cc2)C(=O)C1C(c1ccccc1O)c1c(C)[nH]n(-c2ccc(Cl)cc2)c1=O (stereo not drawn),24µM*,-6%,?,-3%,-69%,30%
CCCC(=O)NC(c1ccc(C(C)C)cc1)c1ccc2cccnc2c1O (stereo not drawn),-12%,-5%,9%,0%,-12%,8%
Cc1[nH]ncc1N=Cc1ccc([N+](=O)[O-])cc1,21µM*,-2%,18%,-2%,-14%,18%
Cc1ccc(C)c(CN2C(=O)c3ccccc3S(=O)c3ccc(C(=O)NCc4ccco4)cc32)c1 (stereo not drawn),/,0%,30%,-8%,-1%,/
COc1ccc(S(=O)(=O)NC(C)(C)CO)cc1-c1nnc2c3ccccc3c(C)nn12,/,7%,13%,25%,-5%,/
CCc1nn2c(=O)cc(COC(=O)c3cccc(NC(=O)c4ccccc4C)c3)nc2s1,/,-4%[57.1 µM],6%[57.1 µM],-13%,10%,/
COc1ccc(CCNC(=O)c2ccn[nH]2)cc1OC,3µM*,0%[57.1 µM],-2%[57.1 µM],-6%,-25%,9%
CS(=O)(=O)N1CCCCC1CCN1CCCCC1 (stereo not drawn),-5%,4%[57.1 µM],11%,7%,8%,/
